# From PubChem BioAssay (NCI)
# This is part of a sample that, as a whole, favours compounds with a hit. Of some 79,000 tested, about 15% had one in any assay. Values without a mark were called inactive. Active and inactive are the calls of the source. No stated cut-off is given here; in the data, active means growth inhibition above about 70%; inactive means the rest.
# Tests used:
# [1] = NCI Yeast Anticancer Drug Screen. Data for the rad50 strain (AID 155);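 further: 0% = growth of vehicle-only cultures of the same strain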; settings: S. cerevisiae rad50 strain growth inhibition; at 50.0 µM; hits give high values
# In short: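 Genetically altered yeast (DNA repair pathway); compound treatment; growth inhibition vs vehicle ctrl.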
# [2] = NCI Yeast Anticancer Drug Screen. Data for the mec2-1 strain (AID 157); settings: S. cerevisiae mec2-1 strain, at 50.0 µM, hits give high values
# In short: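 mec2-1 yeast strain, carrying an alteration in DNA damage repair or cell cycle control, was exposed to compounds; growth inhibition was measured relative to vehicle-treated controls.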
# [3] = NCI Yeast Anticancer Drug Screen. Data for the sgs1 mgt1 strain (AID 161);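 further: 0% = growth of cultures given vehicle only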; settings: S. cerevisiae sgs1 mgt1 strain, at 50.0 µM, hits give high values
# In short: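 Growth of a repair-deficient yeast mutant was monitored after compound treatment and expressed as inhibition relative to vehicle-treated cultures.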
# [4] = NCI Yeast Anticancer Drug Screen. Data for the cln2 rad14 strain (AID 165);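 further: 0% = growth equal to vehicle treated cultures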; settings: S. cerevisiae cln2 rad14 strain, at 50.0 µM, hits give high values
# In short: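 Yeast carrying cln2 and rad14 alterations (cell cycle control and DNA damage repair) were exposed to compounds. Growth inhibition was measured against vehicle-treated controls.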
# [5] = NCI Yeast Anticancer Drug Screen. Data for the bub3 strain (AID 167); settings: S. cerevisiae bub3 mutant strain, at 50.0 µM, hits give high values
# In short: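 Yeast carrying a defined mutation is treated with each compound, and growth is compared with that of vehicle-exposed cells to give inhibition.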
# [6] = NCI Yeast Anticancer Drug Screen. Data for the mlh1 rad18 strain (AID 175); settings: S. cerevisiae mlh1 rad18 strain growth inhibition; at 50.0 µM; hits give high values
# In short: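 Growth inhibition of the yeast strain was measured after compound exposure and expressed relative to vehicle-treated controls. The strain carries defined defects in DNA damage repair.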
Structure (SMILES),growth inhibition [1],growth inhibition [2],growth inhibition [3],growth inhibition [4],growth inhibition [5],growth inhibition [6]
CC(C)(C)NC(=O)Oc1cccnc1,7.1%,-4.6%,-12.6%,-42.4%,27.6%,8%
[O-][n+]1ccccc1Cl,8.05%,9.9%,10.2%,-14.4%,6.85%,16.4%
CCCCCCP(=O)(CCCC)CCCC,38.1%,11.9%,41.2%,-20.9%,-12%,-0.2%
CC1(C)OC(=O)ON(Cc2ccccc2)C1=O,-4.45%,-2.85%,2.2%,2.35%,3.3%,-13.4%
Cc1ccc(NC(=O)OCC(F)(F)F)cc1NC(=O)OCC(F)(F)F,1.9%,29.3%,26.1%,-0.9%,16.8%,1.95%
C[N+]1(C(CO)Cc2c[nH]c3ccccc23)Cc2ccccc2C1 (stereo unspecified),10.6%,14.6%,-19.1%,-8.35%,-65.5%,-5.7%
Cl/C(=C\c1ccccc1)c1ccccc1,20.4%,-6.55%,-5.7%,-42.5%,7.7%,-6.55%
COCCCNC(=O)C1=CCCN(C)C1,6%,-3.45%,-3.55%,-2.45%,-1.55%,-3.3%
CC(=O)N(C)c1ccc(NC(=O)/C=C/c2ccccc2)cc1,0.15%,4.25%,15.7%,-9.85%,28.1%,17.1%
C/C(Nc1ccc(Cl)cc1)=C1/CCOC1=O,19.1%,5.7%,35.5%,13.1%,11.7%,-24.9%
COc1ccccc1OC(C)=O,-5.2%,-14.4%,-2.3%,-8.2%,-1.35%,17.9%
C=C1COC(/C=C(\C)CC/C=C(\C)CCl)C1 (stereo unspecified),-7.4%,-20.2%,-18.6%,28.1%,-17.1%,-1.7%
O=C(O)c1ccccc1/C=N\NC1=NCCCCN1,-34.2%,-10.3%,-31.4%,20.2%,-27.6%,-18.4%
Cc1cccc(CNc2ncnc3[nH]ncc23)c1,-15%,-30.8%,-24.8%,-12.6%,-36.1%,3.15%
c1ccc2c(c1)[nH]c1ccccc12,-30.9%,-15.9%,1.65%,-3.05%,-5.5%,7.05%
CC1=C(Br)C(=O)C(c2c(C)cc(C)cc2C)=C(Br)C1=O,97.5% (active),98% (active),98.2% (active),92.8% (active),97.5% (active),98.5% (active)
COc1ccc(/C=C/c2nc(=S)[nH][nH]2)cc1OC,-18.1%,-21.5%,12.7%,12.3%,25.1%,-3.1%
Nc1nc2c3nc(Nc4ccccc4)sc3nc(=O)n2c2sc(Nc3ccccc3)nc12,1.85%,1.65%,2.75%,-4.15%,-20.3%,2.6%
CC1CC2C3(C1)CC(C(=O)OC3=O)C2(C)C (stereo unspecified),-3.4%,-11.4%,-7.35%,-37.4%,-2.1%,23.4%
CCC(=N)C(c1ccccc1)(c1ccccc1)C(C)CN(C)C (stereo unspecified),23.6%,-7.3%,-2.4%,-4.75%,-9.15%,13.7%
C/C=C/c1cc(C=O)cc(OC)c1O,0.15%,-8.1%,-5.4%,-10.6%,-4.4%,5.75%

Structure (SMILES),growth inhibition [1],growth inhibition [2],growth inhibition [3],growth inhibition [4],growth inhibition [5],growth inhibition [6]
CCN(CC)CCNc1nnc(NCCN(CC)CC)c2cc3ccccc3cc12,3.75%,21%,-10.1%,-4.45%,-0.25%,6.8%
CC(O)CNCC(C)(C)N (stereo unspecified),-4.6%,-4.65%,-4.8%,-7.5%,3.15%,-1.95%
CC(=O)COC(C)=O,40.2%,-15.6%,4.85%,-5%,2.6%,12.6%
c1ccc2c3c(cc(CCc4cc5c(c6ccccc46)CCCC5)c2c1)CCCC3,-9.8%,-18.3%,-5.65%,-16%,-8.9%,-4.2%
Nc1ncnc2nc[nH]c12,-8.7%,-6.7%,13.9%,-24.7%,-12.1%,-5.7%
C=C(C)CCC[C@@H](C)C1CCC2(C)[C@@H]3CCC4C(C)(C)[C@@H](O)CC[C@@]45C[C@@]35CC[C@]12C (stereo partly specified),31.1%,0.45%,25.4%,0.5%,18%,23.1%
O=S(=O)(c1ccccc1)N1C[C@@H]2[C@H](C1)[C@H]1C=C[C@@H]2C1,1.95%,-12.3%,13%,-4.8%,42.6%,-11%
O=C(O)/C=C/n1c2ccccc2c(=O)c2ccccc21,-10.1%,-13.8%,-20.9%,8.9%,-7.7%,-15%
COc1ccc(C2=NC(C)(C)CO2)cc1C,-23.1%,-4.15%,3.6%,-17.9%,21.1%,20.5%
CCCCCCCCC1C(CCCCCCCC(=O)N(CC)CCCOCC)C2(Cl)C(Cl)=C(Cl)C1(Cl)C2(Cl)Cl (stereo unspecified),3.45%,4.65%,13.9%,-10.6%,-6.35%,16.4%
CN(C)CSC(=S)NCCNC(=S)SCN(C)C,1.6%,-19.6%,24.8%,5.95%,4%,-4.1%
Cn1c(SCc2ccc(F)cc2)nnc1C12CC3CC(CC(C3)C1)C2,-32.2%,-12.2%,-22.6%,-1.95%,-17.4%,-48.1%
O=C1CNC(=O)N1Nc1ccccc1,-9.35%,-2.55%,-2.35%,-26.6%,4%,-5.3%
CCOC(OCC)/C(C)=N/N(C)C,5.05%,8.95%,-5.35%,7.3%,-6.1%,-2.5%
Oc1ccc(Cn2c(-c3ccc(O)cc3)nc3ccccc32)cc1,-6.95%,-5%,-10.1%,5.05%,1.4%,-13.3%
CNc1nc(SC)nc2[nH]ncc12,7.1%,-9.2%,2.45%,-3.2%,23%,2.05%
Cc1ccc(S(=O)(=O)c2c(N)c3nccn3c3nc4ccccc4nc23)cc1,-52.2%,-68.2%,-77.5%,-38.8%,-62.1%,-88.8%
Cc1cccc(N=C2NC(=O)C(CC(=O)Nc3ccc(Cl)cc3C)S2)c1 (stereo unspecified),0.05%,-1.9%,1.95%,3.55%,8.15%,3%
CC(C)(C)OC(=O)N1CCCC1=O,9.65%,13%,24.8%,22.3%,8.05%,28.5%
C=C1CCC2[C@](C)(CCC[C@]2(C)C(=O)O)[C@@H]1CCc1ccoc1 (stereo partly specified),70.8% (active),59.9%,73% (active),77% (active),73.8% (active),78.8% (active)
